Bioassay records deposited in PubChem by National Center for Advancing Translational Sciences (NCATS).
Cycloheximide cs = counter-screen hit for Shiga toxin inhibitors, cycloheximide. cell reporter, cycloheximide protein synthesis inhibition counterscreen. max response, %. 300,000 tested, 12% active. AID 2314; in the data active means max response mostly above about 13%, no sharp cut-off; inactive means mostly below about 14%; further: read at 38.3 µM for the half of the compounds with a filed dose
Pf growth 96h = P. falciparum growth inhibition at 96 hours. P. falciparum luciferase reporter growth, 96 h. Potency, µM (top dose mostly 28.7 µM), actives largely listed as inhibitors. 320,000 tested, 6.9% active; active means well fitted inhibition curve with a large enough effect; inconclusive means small, poorly fitted or top-dose-only effect, or another doubt; inactive means no such curve, though single readings can be large or run the other way
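P. falciparum expressing integrated firefly luciferase grown in erythrocytes (2% hematocrit, 0.05% parasitemia final) with compounds for 96 hours at 37 C, 5% CO2. Growth inhibition read as loss of luminescence after adding luciferase detection reagent.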
Pf growth 48h = inhibits P. falciparum growth in the first generation, 48 h. AID 504832. 310,000 tested, 5.9% active. P. falciparum luciferase growth in erythrocytes, 48 h. Potency, µM (titrated, usually from 28.7 µM), hits mostly inhibitors; active means well fitted inhibition curve with a large enough effect; inconclusive means small, poorly fitted or top-dose-only effect, or another doubt; inactive means no such curve, though single readings can be large or run the other way
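Here the parasites carry a stable luciferase gene and grow inside erythrocytes in Albumax-based RPMI medium with compound for one erythrocytic cycle. Activity is scored as loss of luminescent signal.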
Shiga toxin inh = Shiga toxin inhibition; inhibition, % at 38.7 µM; 290,000 tested, 9.2% active; AID 2315; Vero cells, Shiga toxin protein synthesis inhibition reporter; in the data active means inhibition mostly above about 28%, no sharp cut-off; inactive means mostly below about 43%
NS1 function inh = influenza NS1 inhibition | 270,000 tested, 0.4% active | AID 2326 | Potency, µM (titrated, usually from 46.1 µM); further: actives are rising curves; nearly all actives have a fitted effect of over 50% in size
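A cell-based growth assay was used: compounds that relieve NS1-induced slow growth of budding yeast raise OD600. Assay medium was yeast nitrogen base with ammonium sulphate and -URA supplement, pH 6.0, with 2% galactose.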
SARS PLpro yeast = inhibitors of SARS-CoV papain-like protease in yeast. AID 485353. 330,000 tested, 0.19% active. Potency, µM (doses to about 32.9 µM), most hits filed as activators. S. cerevisiae expressing SARS-CoV PLpro, growth rescue; further: nearly all actives have a fitted effect of over 55% in size
Numbers stand for hits; - = inactive; ? = inconclusive; . = no result given; [ ] = another dose, or the depositor's remark. This is a sample that favours compounds with a hit; in the whole collection about 21% have one here. Unless noted, the call rests on the fitted dose curve.

SMILES	Cycloheximide cs	Pf growth 96h	Pf growth 48h	Shiga toxin inh	NS1 function inh	SARS PLpro yeast
CSc1ccc(S(=O)(=O)NCC(=O)OCC(=O)N(Cc2ccccc2)C(C)C)cc1[N+](=O)[O-]	.	-	-	.	.	-
CCn1c(C2CCN(S(=O)(=O)c3ccc(OC)cc3)CC2)n[nH]c1=S	-	-	-	-	-	-
COc1ccc(CC(=O)NNC(=O)COc2ccc(C)cc2)cc1S(=O)(=O)N1CCOCC1	.	-	-	.	.	-
COc1ccc(CNC(=O)C(C)OC(=O)c2cccs2)cc1 (stereo not drawn)	-	-	-	-	-	-
Cc1c2ccncc2c(C)c2c1[nH]c1ccccc12	-	1µM	1µM	-	-	-
CC1CN(S(=O)(=O)c2ccc(C(=O)Nc3nc(-c4cc5ccccc5o4)cs3)cc2)CC(C)O1 (stereo not drawn)	-	-	-	-	-	-
Cc1c(C(=O)N2CCN(CCc3ccccn3)CC2)oc2ccc(Cl)cc12	-	-	-	-	-	-
CCOC(=O)C1CCCCN1C(=O)c1oc2c(Cl)cc(C)cc2c1C (stereo not drawn)	46	?	-	118	-	-
Cc1ccc(N2C(=O)/C(=C\c3ccco3)SC2=S)cc1	-	-	?	64	?	-
Nc1c(C(=O)Nc2ccc(Cl)c(Cl)c2)sc2nc(-c3cccnc3)ccc12	-	-	-	-	-	-
Cc1cccc(N=C2NC(=O)c3cc([N+](=O)[O-])ccc32)c1	-	?	-	-	.	-
O=C(COc1ccc([N+](=O)[O-])cc1)Nc1ccc(CN2CCOCC2)cc1	-	-	-	-	-	-
O=S(=O)(c1ccc(Cl)cc1)c1snnc1-c1ccccc1	-	?	.	-	-	-
CN(C(=O)c1ccccc1OCc1ccc(Cl)cc1)c1ccccc1	-	?	-	-	-	-
CC(=O)CCc1ccc(Oc2nc(-c3cccnc3)nc3ccccc23)cc1	-	?	?	-	.	-
Cc1ccc(N(CC(=O)N2CCCC2)S(C)(=O)=O)c(C)c1	-	-	-	-	-	-
O=C1C(Cc2c[nH]c3ccccc23)NC(=S)N1Cc1ccccc1 (stereo not drawn)	-	13µM	?	-	-	-
CCOCCn1c(COc2ccc(C)cc2)nc2ccccc21	37	-	-	40	-	-
CC(C)(C)c1cc(C(=O)NNc2cc(C(F)(F)F)ccc2Cl)n(Cc2ccccc2)n1	28	12µM	13µM	43	-	-
CCCCc1ccc(N=N/C(C(=O)Nc2ccc(NC(C)=O)cc2OC)=C(/C)O)cc1	-	-	?	-	-	-
CCCCn1c(CNC(=O)C23CC4CC(CC(C4)C2)C3)nnc1SC(C)CC (stereo not drawn)	-	?	10µM	-	-	-
Cc1ccc2nc(NC(=O)CSc3nc4ccccc4o3)sc2c1	-	?	.	-	-	-
Cc1cccn2c(=O)c3cc(C(=O)NCc4ccc(F)cc4)c(=N)n(CC4CCCO4)c3nc12 (stereo not drawn)	-	2.94µM	4.15µM	-	-	-
CC(=O)NCCc1ccc(C(=O)Cn2cnc3ccccc3c2=O)cc1	79	-	-	78	-	-
Cc1ccccc1C(OCC(O)CN1CCC(C(N)=O)CC1)c1ccccc1 (stereo not drawn)	-	-	-	-	-	-
SMILES	Cycloheximide cs	Pf growth 96h	Pf growth 48h	Shiga toxin inh	NS1 function inh	SARS PLpro yeast
CC(C)(C)n1nnnc1C(c1cccnc1)N(Cc1ccccc1)Cc1cccs1 (stereo not drawn)	-	0.17µM	0.83µM	-	-	-
O=C1CCCN1c1ccc(N2CCCC2=O)cc1	-	2.1µM	-	-	-	-
O=c1oc2ccccc2c2c1ccc1ccccc12	.	.	.	.	.	-
COc1cccc(/C=N/n2c(=S)n(C)c3ccccc32)c1OC	-	.	-	-	-	-
CN(C)C(CNc1ncccn1)c1ccccc1 (stereo not drawn)	-	-	-	-	-	-
NS(=O)(=O)c1ccc(NC(=O)c2cc(Cl)sc2Cl)cc1	-	-	-	-	-	-
CCn1c(-c2ccccn2)nc2cc(S(=O)(=O)N(C)C)ccc21	17	-	-	-	-	-
C=CCC[C@@H](Cc1ccc(F)cc1)C(=O)OC[C@@H](NC(=O)[C@@H](CC=C)CC(=O)N[C@H](CO)Cc1ccccc1)C(C)(C)C	.	.	.	.	.	-
Cc1ccc(-c2cc(-c3ccco3)c3c(N)c(C(=O)NN)oc3n2)cc1	-	?	4.7µM	-	?	-
O=C(CCSCc1ccccc1F)NCc1ccc(F)cc1	-	2.3µM	.	-	-	-
O=C(CCCc1nc2ccccc2s1)NNC(=O)CCN1CCN(Cc2ccccc2)CC1	-	-	-	-	.	-
C(=N\N=C\c1cccnc1)/c1cccnc1	40	?	?	26	-	-
CCOc1ccc(NC(=O)CN2C(=O)NC3(CCCC3)C2=O)cc1S(=O)(=O)N1CCCCC1	.	-	-	.	.	-
COc1cc(C(=O)OCc2csc(CC(=O)Nc3ccccc3C)n2)ccc1OCC(C)C	.	9.3µM	13µM	.	.	-
COc1ccc(C(=O)N/N=C/c2ccc3cccc(O)c3n2)cc1	-	-	?	-	.	-
Cc1onc(-c2ccccc2Cl)c1C(=O)Nc1nc2c(s1)CCCC2	69.1	?	?	127.4	-	-
O=C(COC(=O)c1ccc(O)cc1)Nc1ccc(S(=O)(=O)N2CCCC2)cc1	.	.	.	.	.	-
CC(C)ON(CC(=O)NO)S(=O)(=O)c1ccc(-c2ccccc2)cc1	-	.	.	-	.	.
Cc1oc(-c2cccs2)nc1CN1CCN(CC(C)C)C(CCO)C1 (stereo not drawn)	-	1.9µM	-	-	-	-
O=C(CC(Cc1ccccc1)C(=O)O)Nc1cccc(C(F)(F)F)c1 (stereo not drawn)	-	?	-	-	-	-
Cc1nc(Cl)sc1C(=O)Nc1cccc(Cl)c1C	-	-	-	-	-	-
CCN1CCN(c2ccc(S(=O)(=O)N3CCCCC3)cc2NC(=O)COc2cc(C)ccc2Cl)CC1	.	1.9µM	12µM	.	.	-
CCOc1ccc(N(CC(=O)NCCSCc2ccccc2)S(C)(=O)=O)cc1	-	-	-	-	-	-
COc1ccc(CNC(=O)c2cc(-c3ccccc3O)n[nH]2)cc1	-	.	-	-	?	-
Cc1ccc(NC(=S)/C(=C(\[O-])c2ccc(C)c([N+](=O)[O-])c2)[n+]2ccccc2)cc1C	70	-	?	149	-	-
SMILES	Cycloheximide cs	Pf growth 96h	Pf growth 48h	Shiga toxin inh	NS1 function inh	SARS PLpro yeast
O=C(NC(=S)NCCO)c1cn(-c2ccccc2)nc1-c1ccccc1	-	-	-	49	.	-
COc1ccc(C2C(C(=O)c3ccccc3)=C(C)Nc3nc4ccccc4n32)c(OC)c1 (stereo not drawn)	31	?	?	43	-	-
COc1cc(Cl)ccc1OCc1cc(C(=O)N2C[C@H]3CC[C@H]2C3)no1	55	-	-	108	-	-
NC(=O)c1nsc(C(=O)N(Cc2ccccc2Cl)C(C(=O)NCC2CCCO2)c2ccc(O)cc2)c1N (stereo not drawn)	-	-	?	-	-	-
O=C(Cc1ccc(Cl)cc1Cl)Nc1cccc(S(=O)(=O)Nc2ccccc2F)c1	-	-	-	-	-	-
C[C@@H]1CC=C[C@H]2[C@H]1C(=O)N(Cc1ccccc1)[C@H]2c1ccc(/C=C/c2ccccc2)cc1F	-	?	10µM	-	-	-
CCOc1ccccc1OCCCC(=O)N1CCN(S(=O)(=O)c2ccc(C)cc2)CC1	-	?	?	-	-	-
Cc1ccccc1CC1SC(N=C(N)N)=NC1=O (stereo not drawn)	-	?	-	.	-	-
CSc1ccccc1OCc1cc(C(=O)NCCCc2ccccc2)no1	-	?	-	-	-	-
CN(C)CCn1nnnc1SCC1=C(C(=O)O)N2C(=O)[C@@H](NC(=O)Cc3csc(N)n3)[C@@H]2SC1	.	6.42µM	?	.	.	.
CCOc1cc(-c2nc3ccccn3c2NCC2CCCO2)ccc1O (stereo not drawn)	-	12µM	-	-	-	-
